Consider nine compounds from PubChem BioAssay.

The source made the active and inactive calls.

Assay [1] in a line: E. coli DRC41 culture turbidity changes, primary screen, E. coli filamentation inducer project, strain DRC41, OD650, 48 h (AID 1152).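 Also: E. coli MC1000 strain DRC41 lacking acrAB efflux pump and sulA.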 Conditions: E. coli DRC41 (acrAB sulA), higher = more signal, called active from +8 up or from −8 down.
Assay [2] is described as follows: small-molecule binders of probe aLefty1, primary screen, biochemical, small-molecule microarray, 635/667 nm fluorescence (AID 1153).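 Also: score merges spot fluorescence with signal-to-noise ratio from the scanned slide images.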 The settings on record: higher = more signal.
A short description of assay [3]: PSAC antagonists in infected red cells, primary screen, cell-based, P. falciparum Indochina, OD700, 1 h (AID 1154). The settings on record: P. falciparum Indochina infected RBC osmotic lysis, higher = more signal, called active from +8 up or from −8 down.
A short description of assay [4]: PSAC antagonists in infected red cells, primary screen, cell-based, P. falciparum Indochina, OD700, 2 h (AID 1155).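 Also: lysis reports solute entry through the parasite surface anion channel PSAC; channel blockers reduce lysis of infected cells.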 Conditions: P. falciparum Indochina infected erythrocytes, osmotic lysis OD700; higher = more signal, called active from +8 up or from −8 down.
Assay [5] in a line: osmotic lysis modulators in infected erythrocytes, primary screen, PSAC antagonist project, cell-based, P. falciparum Indochina, OD700, 3 h (AID 1156). Conditions: higher = more signal, called active from +8 up or from −8 down.
The nature of assay [6]: PSAC antagonists in infected red cells, primary screen, cell-based, P. falciparum Indochina, OD700, 18 h (AID 1157). Conditions: P. falciparum Indochina infected erythrocytes, osmotic lysis OD700, 18 h; higher = more signal, called active from +8 up or from −8 down.
Assay [7] can be described thus: modulators of S6 phosphorylation in cells, primary screen, cell-based, A549, cytoblot, luminescence, serum-stimulated (AID 1158).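 Also: serum-stimulated A549 lung adenocarcinoma cells; signal is phosphorylated S6 detected by cytoblot immunostaining with HRP secondary.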 Conditions: A549 phospho-S6 cytoblot, 5 h, higher = more signal.
For assay [8], the target named is NADPH oxidase 2 (Homo sapiens) (UniProt P04839). Description: NOX2-dependent H2O2 signal modulators, primary screen, NOX inhibitor project, cell-based, HEK293-NOX2, PMA-stimulated, Amplex Red fluorescence (AID 1159). Also: test concentration not given here. Conditions: 45 min, higher = more signal, called active from +8 up or from −8 down.
NADPH oxidase 2 (Homo sapiens), sequence (P04839 whole entry, looked up): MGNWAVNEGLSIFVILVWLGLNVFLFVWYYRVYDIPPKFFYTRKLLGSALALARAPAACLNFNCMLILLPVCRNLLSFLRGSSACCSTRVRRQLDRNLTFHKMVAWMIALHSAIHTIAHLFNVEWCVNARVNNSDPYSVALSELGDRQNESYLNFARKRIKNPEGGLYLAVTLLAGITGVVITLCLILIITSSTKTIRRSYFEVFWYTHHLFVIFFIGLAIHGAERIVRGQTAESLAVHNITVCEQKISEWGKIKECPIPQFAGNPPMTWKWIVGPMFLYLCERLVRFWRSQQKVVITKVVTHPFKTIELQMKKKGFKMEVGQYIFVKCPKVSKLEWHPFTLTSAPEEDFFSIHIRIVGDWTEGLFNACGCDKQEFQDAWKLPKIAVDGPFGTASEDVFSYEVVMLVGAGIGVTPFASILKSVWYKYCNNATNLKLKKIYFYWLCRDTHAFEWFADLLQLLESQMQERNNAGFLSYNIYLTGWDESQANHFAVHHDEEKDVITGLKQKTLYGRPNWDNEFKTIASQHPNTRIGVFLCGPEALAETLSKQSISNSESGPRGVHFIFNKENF
The target in assay [9] is NADPH oxidase 4 (Homo sapiens) (UniProt Q9NPH5). Briefly: NOX4-dependent H2O2 signal modulators, primary screen, NOX inhibitor project, cell-based, HEK293-NOX4, tetracycline-induced, Amplex Red fluorescence (AID 1160). The settings on record: 45 min, higher = more signal, called active from +8 up or from −8 down.
NADPH oxidase 4 (Homo sapiens), sequence (Q9NPH5 whole entry, looked up): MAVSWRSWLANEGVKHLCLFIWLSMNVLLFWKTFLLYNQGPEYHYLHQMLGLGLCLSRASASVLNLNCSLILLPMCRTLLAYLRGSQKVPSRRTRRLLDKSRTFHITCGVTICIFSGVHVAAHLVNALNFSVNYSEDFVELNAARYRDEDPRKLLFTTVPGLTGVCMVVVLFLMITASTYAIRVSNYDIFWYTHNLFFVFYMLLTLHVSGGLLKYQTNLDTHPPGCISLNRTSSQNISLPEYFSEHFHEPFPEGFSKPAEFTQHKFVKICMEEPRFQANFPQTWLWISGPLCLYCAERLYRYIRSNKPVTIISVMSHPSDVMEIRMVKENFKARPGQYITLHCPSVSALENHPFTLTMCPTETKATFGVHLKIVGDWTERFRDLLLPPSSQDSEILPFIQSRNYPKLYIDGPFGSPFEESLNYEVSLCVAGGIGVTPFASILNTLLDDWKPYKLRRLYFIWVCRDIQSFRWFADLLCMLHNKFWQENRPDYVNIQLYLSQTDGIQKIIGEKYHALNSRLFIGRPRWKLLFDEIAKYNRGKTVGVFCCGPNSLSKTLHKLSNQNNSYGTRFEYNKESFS
For assay [10], the target named is NADPH oxidase 5 (Homo sapiens) (UniProt Q96PH1). Description: NOX5-dependent H2O2 signal modulators, primary screen, NOX inhibitor project, cell-based, HEK293-NOX5, Amplex Red fluorescence (AID 1161). The settings on record: HEK293-NOX5, ionomycin, 45 min, higher = more signal.
NADPH oxidase 5 (Homo sapiens), sequence (Q96PH1 whole entry, looked up): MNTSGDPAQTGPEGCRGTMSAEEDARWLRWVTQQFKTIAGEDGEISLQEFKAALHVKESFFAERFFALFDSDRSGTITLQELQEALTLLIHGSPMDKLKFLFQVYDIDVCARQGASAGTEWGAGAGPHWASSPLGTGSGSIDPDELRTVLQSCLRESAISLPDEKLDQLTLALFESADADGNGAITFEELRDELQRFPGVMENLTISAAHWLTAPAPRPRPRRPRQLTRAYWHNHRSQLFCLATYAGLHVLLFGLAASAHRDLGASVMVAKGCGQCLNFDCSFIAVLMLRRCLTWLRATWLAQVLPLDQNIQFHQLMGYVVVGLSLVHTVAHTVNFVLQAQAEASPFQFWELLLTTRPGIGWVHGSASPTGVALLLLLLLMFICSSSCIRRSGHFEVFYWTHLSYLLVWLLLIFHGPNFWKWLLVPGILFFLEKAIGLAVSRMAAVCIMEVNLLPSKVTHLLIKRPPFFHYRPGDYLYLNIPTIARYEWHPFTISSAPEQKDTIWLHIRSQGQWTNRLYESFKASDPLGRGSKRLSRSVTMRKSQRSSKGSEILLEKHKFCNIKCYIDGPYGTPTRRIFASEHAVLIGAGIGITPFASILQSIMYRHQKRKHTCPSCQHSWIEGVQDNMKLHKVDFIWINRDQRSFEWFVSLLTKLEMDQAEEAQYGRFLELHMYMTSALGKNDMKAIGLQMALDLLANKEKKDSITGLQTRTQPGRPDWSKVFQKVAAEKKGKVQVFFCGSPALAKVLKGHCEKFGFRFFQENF
Assay [11] is described as follows: A549 cell viability effects, profiling panel, calcein-AM fluorescence, 48 h, basal (AID 1162). Also: test concentration not given here. Conditions: higher = more signal.
Assay [12] can be described thus: adipocyte viability effects, profiling panel, cell-based, 3T3-L1 adipocytes, calcein-AM fluorescence, 48 h, basal (AID 1163). Also: test concentration not given here. Conditions: 3T3-L1 adipocytes viability, higher = more signal.
Assay [13] in a line: HepG2 cell viability effects, profiling panel, calcein-AM fluorescence, 48 h, basal (AID 1164). Also: test concentration not given here. Conditions: higher = more signal.
Assay [14] can be described thus: MM1S cell viability effects, profiling panel, calcein-AM fluorescence, 48 h, basal (AID 1165).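 Also: viability of MM1S multiple myeloma cells under basal unstimulated conditions; test concentration not given here.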 The settings on record: higher = more signal.
A short description of assay [15]: basal RPMI8226 viability, no added stimulus, profiling panel, cell-based, calcein-AM fluorescence, 48 h, PK04 Diversity Set (AID 1166).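 Also: cells grown under basal conditions without added stimulus; test concentration not given here.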 The settings on record: RPMI8226 myeloma viability, higher = more signal.
Assay [16] in a line: basal HepG2 mitochondrial membrane potential changes, profiling panel, cell-based, JC-1 fluorescence, 24 h, 100 nL compound (AID 1167). Also: test concentration not given here. Conditions: higher = more signal.
The nature of assay [17]: basal 3T3-L1 adipocyte mitochondrial potential changes, profiling panel, cell-based, JC-1 fluorescence, 3T3-L1 adipocytes, 24 h, 100 nL compound (AID 1168). Also: test concentration not given here. Conditions: JC-1 mitochondrial fluorescence, higher = more signal, called active from +8 up or from −8 down.
Assay [18] in a line: basal RPMI8226 mitochondrial membrane potential changes, profiling panel, cell-based, JC-1 fluorescence, 24 h, 100 nL compound (AID 1169). Also: test concentration not given here. The settings on record: RPMI8226 myeloma, JC-1 mitochondrial potential fluorescence, higher = more signal.
A short description of assay [19]: basal MM1S mitochondrial membrane potential changes, profiling panel, cell-based, JC-1 fluorescence, 24 h, 100 nL compound (AID 1170). Also: test concentration not given here. Conditions: higher = more signal.
Assay [20] is described as follows: A549 lung cancer cell viability effects, profiling panel, resazurin fluorescence, 24 h, PK04 Diversity Set (AID 1171). Also: test concentration not given here. Conditions: higher = more signal, called active from +8 up or from −8 down. In general terms: The colour change of resazurin is a common sign of viable cells or microbes.

On to `O=C1CCCC=C1C(O)CCOC(c1ccccc1)(c1ccccc1)c1ccccc1` (stereo not given), for which the z-score was -1.03 (inactive) in assay [1]; 1.52 (inactive) in assay [3]; -0.349 (inactive) in [4]; -0.205 (inactive) in assay [5]; -0.217 (inactive) in assay [6]; -0.0632 in [7]. Also, the z-score in assay [8] is 1.69 (inactive); in assay [9], -1.48 (inactive); in assay [10] it was -0.832; in assay [11], -0.893; in assay [12], -0.268; in [13], -0.26. The z-score in assay [14] was -3.43; in assay [15], -3.62; in assay [16] it was -2.77; in assay [17], -0.115 (inactive); in [18], -0.879; in assay [19], -0.0919. The z-score in assay [20] was 0.418 (inactive). Moreover, in [2], the composite z-score is -0.0969.

`CC(C)=NOC[C@@H](C)[C@H](OCc1ccccc1)C(C)C`: the z-score is 0.287 (inactive) in [1]; 0.641 (inactive) in assay [3]; 0.503 (inactive) in assay [4]; 0.795 (inactive) in assay [5]; 0.39 (inactive) in assay [6]; 0.453 in assay [7]. Besides, the z-score is 0.409 (inactive) in assay [8]; -1.72 (inactive) in [9]; -1 in assay [10]; 0.108 in assay [11]; 0.311 in [12]; -0.0481 in assay [13]. Moreover, the z-score in assay [14] is -0.313; in assay [15], -0.556; in assay [16], -0.0858; in assay [17] it was 0.0392 (inactive); in [18], -0.279; in [19], 0.503. The z-score in [20] is -0.557 (inactive). Further, the composite z-score in assay [2] was determined as 0.103.

`CCCNC(=O)OC[C@H]1O[C@H](c2ccccc2)C=C[C@@H]1Oc1ccc(OC)cc1`: the z-score was 0.604 (inactive) in [1]; 0.906 (inactive) in assay [3]; 0.141 (inactive) in assay [4]; -0.353 (inactive) in assay [5]; 0.0261 (inactive) in assay [6]; 0.136 in [7]. For the same compound, the z-score in assay [8] is 1.35 (inactive); in [9] it was -0.438 (inactive); in assay [10], -1.9; in assay [11] it was -0.365; in assay [12] it was 0.125; in assay [13] it was -0.138. The z-score was -0.543 in assay [14]; -0.0859 in assay [15]; -0.362 in assay [16]; -0.307 (inactive) in assay [17]; -0.215 in [18]; 0.0375 in assay [19]. In addition, in assay [20], the z-score was -0.745 (inactive). Besides, the composite z-score in [2] was -0.092.

As for `COc1ccc(COC(=O)NN=C2C[C@@H](O)[C@@H](O)[C@@H]3[C@@H]4C(=O)N(c5ccc(F)cc5F)C(=O)[C@@H]4CC[C@H]23)cc1`, the z-score in [1] was -0.544 (inactive); in assay [3], 30.2 (active); in [4], 4.98 (inactive); in assay [5], 2.52 (inactive); in assay [6], 1.24 (inactive); in [7] it was -0.434. The z-score in assay [8] was -0.407 (inactive); in [9] it was -0.481 (inactive); in assay [10], -0.876; in assay [11], 0.0819; in assay [12], 0.232; in assay [13], -1.01. In addition, the z-score in [14] is 0.698; in [15] it was -0.887; in assay [16] it was 0.361; in assay [17], -0.982 (inactive); in assay [18], -0.112; in assay [19] it was -1.07. Also, the z-score in assay [20] was 0.764 (inactive). The compound also returned a composite z-score in assay [2] of 0.545.

For `COc1cccc([C@H]2Oc3ccc(OC)cc3C(=NO[C@@H](C)c3cn([C@H](CO)Cc4ccccc4)nn3)[C@@H]2O)c1`, the z-score in assay [1] is -2.4 (inactive); in assay [3] it was 2.52 (inactive); in [4], 0.41 (inactive); in assay [5], 1.19 (inactive); in assay [6], 0.611 (inactive); in assay [7] it was -0.15. For the same compound, the z-score in assay [8] was -0.0734 (inactive); in assay [9] it was -0.424 (inactive); in assay [10] it was -0.327; in [11], -0.53; in [12], 1.3; in assay [13] it was -0.55. Besides, the z-score was 0.738 in assay [14]; -0.631 in assay [15]; -1.22 in [16]; -1.1 (inactive) in [17]; -0.722 in assay [18]; 0.339 in assay [19]. Also, in assay [20], the z-score is -0.819 (inactive). Moreover, in assay [2], the composite z-score was -0.147.

On to `O=C1C=C[C@@H](O)[C@@H]2[C@@H]3C(=O)N(c4ccc(F)cc4F)C(=O)[C@@H]3CC[C@@H]12`, for which the z-score was 0.262 (inactive) in [1]; 0.337 (inactive) in assay [3]; -1.44 (inactive) in assay [4]; -0.562 (inactive) in assay [5]; -1.9 (inactive) in assay [6]; 1.44 in [7]. In addition, the z-score in [8] was -0.632 (inactive); in assay [9] it was 0.267 (inactive); in [10], 0.713; in assay [11], 0.0767; in [12], 0.244; in assay [13], 1.04. Further, the z-score is 0.157 in assay [14]; -1.1 in [15]; 0.991 in assay [16]; 0.46 (inactive) in assay [17]; -0.322 in assay [18]; 0.921 in [19]. The z-score in [20] is -1.47 (inactive). In addition, the composite z-score in [2] is -0.0559.

In the case of `COC(=O)[C@H](C)NC(=O)CCC1CC(OC(=O)NCc2ccc3c(c2)OCO3)CC2(CCCC(COC(=O)NCCc3ccccc3OC)O2)O1` (stereo not given in full), the z-score is -0.0563 (inactive) in assay [1]; 20.9 (active) in [3]; 5.56 (inactive) in assay [4]; -0.257 (inactive) in [5]; 0.566 (inactive) in assay [6]; 1.15 in assay [7]. For the same compound, the z-score in assay [8] was 0.221 (inactive); in [9], 0.301 (inactive); in assay [10] it was 0.339; in assay [11], -0.949; in assay [12], -0.976; in assay [13] it was -2.36. In addition, the z-score in [14] is -3.53; in assay [15] it was -1.56; in [16], -1.34; in [17] it was 0.354 (inactive); in assay [18] it was -0.241; in [19], -0.735. In [20], the z-score is 0.389 (inactive). In assay [2], the composite z-score was -0.162.

`CCOC(=O)[C@H](Cc1ccccc1)NC(=O)CCC1CC(OC(=O)NCc2ccc3c(c2)OCO3)CC2(CCCC(COC(=O)NCCc3ccccc3OC)O2)O1` (stereo not given in full): the z-score was -0.567 (inactive) in [1]; 1.3 (inactive) in [3]; 0.627 (inactive) in assay [4]; -0.451 (inactive) in assay [5]; 0.222 (inactive) in assay [6]; -0.254 in assay [7]. Further, the z-score is 0.799 (inactive) in assay [8]; -1.05 (inactive) in assay [9]; 1.28 in [10]; -1.24 in assay [11]; -0.399 in assay [12]; -0.519 in assay [13]. The z-score in assay [14] was -0.271; in assay [15], -0.502; in assay [16], -0.778; in [17] it was -0.877 (inactive); in [18], 0.444; in assay [19], 0.00939. Besides, in assay [20], the z-score was 0.124 (inactive). The composite z-score in assay [2] is -0.0547.

Take `CC(C)=CCCC(C)=CCON=C1C[C@@H](O)[C@@H](O)[C@@H]2[C@@H]3C(=O)N(c4ccc(F)cc4F)C(=O)[C@@H]3CC[C@@H]12`: the z-score in [1] was 0.217 (inactive); in assay [3], 4.44 (inactive); in assay [4] it was 1.21 (inactive); in assay [5], 2.06 (inactive); in assay [6], 1.07 (inactive); in assay [7], -0.718. The z-score in [8] is -0.333 (inactive); in assay [9], -0.0951 (inactive); in [10], 0.0854; in assay [11] it was -1.34; in [12] it was 0.425; in assay [13], -0.354. Moreover, the z-score in assay [14] is -0.586; in [15], -1.47; in assay [16], 0.208; in assay [17], -1.28 (inactive); in [18] it was -0.163; in [19], -0.356. For the same compound, the z-score in [20] is -0.179 (inactive). In assay [2], the composite z-score worked out at 0.0999.
